Test results as given in PubChem BioAssay AID720650 (Broad Institute, 2013).
Activity calls are given as the source filed them. How the calls were made is not given here.

test: Biochemical counterscreen for C difficile toxins, absence of UDPG, inhibitor dose response (AID 720650); conditions: series mostly up to 19.5 µM

Compound | AC50
Cc1ccc(C(=O)NC(=O)OCCn2c(C)cnc2[N+](=O)[O-])cc1 | inactive
COc1ccc(C(=O)Nc2ccc3c(c2)C(=O)N(C)[C@@H]2CC[C@H](CC(=O)NCC4CC4)O[C@@H]2CO3)cc1 | inactive
CCOC(=O)c1ccc2ncc(-c3ccccc3)nc2c1 | inactive
COc1cc(/C=N/NC(=O)Cn2nnc3ccccc32)ccc1O | inactive
COc1ccc(OCc2cc(-c3ccc(Cl)cc3)no2)cc1 | inactive
